Laboratory results reported in PubChem BioAssay (NCI).
About 83,000 compounds went through this panel and 20% of them were active in at least one assay; those are over-represented in the sample as a whole.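 Activity criterion: percent growth below 10, measured after cells in 96-well plates were exposed to a single compound concentration for 48 hours.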 Calls of active or inactive are those of the source.

Test system: SF-539 CNS
Experiment: NCI-60 one-dose screen, 48 h (100 = growth as untreated, 0 = no growth, -100 = all killed)
Details: 10 µM unless noted

**Q.** How did the growth turn out when `CN1CCC(COc2cnc(-c3cccc(Cn4nc(-c5cccc(C#N)c5)ccc4=O)c3)nc2)CC1` was run?
**A.** 33.5% (inactive)

**Q.** How did the growth turn out when `COc1cc(OC)c(/C=C/S(=O)(=O)Cc2ccc(OC)c(NCC(=O)O)c2)c(OC)c1` was run?
**A.** -17.1% (active)

**Q.** How did the growth turn out when `O=C(NOC[C@H](O)CO)c1ccc(F)c(F)c1Nc1ccc(I)cc1F` was run?
**A.** 64.2% (inactive)

**Q.** For `C=CCN1C(=O)c2cccc3c(-c4ccc5c(c4)ncn5C4CCCCC4)ccc(c23)C1=O`, which growth is on record?
**A.** 71.4% (inactive)

**Q.** For `Cc1cc(O)cc(-c2c(-c3ccnc(-c4cccnc4)c3)cnn2C)c1`, which growth is on record?
**A.** 42.7% (inactive)

**Q.** Which growth does the source give for `O=[N+]([O-])c1cc(Br)cc2c1[nH]c1ccc(Br)cc12` here?
**A.** 84.6% (inactive)

**Q.** With `COc1cc2ncnc(Oc3cccc(NC(=O)Nc4cc(C(C)(C)C(F)(F)F)on4)c3)c2cc1OC` as the compound, how does the growth read?
**A.** 33% (inactive)

**Q.** How did the growth turn out when `CCNC(=O)Nc1nc2ccc(Oc3ccnc(C(=O)NC)c3)cc2s1` was run?
**A.** 77.6% (inactive)

**Q.** Which growth does the source give for `COc1cccc2cc(-c3nc(C4CCC(C(=O)O)CC4)n4ncnc(N)c34)[nH]c12` (stereo unspecified) here?
**A.** -25.6% (active)

**Q.** How did the growth turn out when `CN1CCN(c2nc(C3=C(c4c[nH]c5ccccc45)C(=O)NC3=O)c3ccccc3n2)CC1` was run?
**A.** 92.2% (inactive)

**Q.** With `Cc1cc2c(F)c(Oc3ncnn4cc(OC[C@@H](C)OC(=O)[C@H](C)N)c(C)c34)ccc2[nH]1` as the compound, how does the growth read?
**A.** 73.5% (inactive)

**Q.** `S=C(NCc1ccc2c(c1)OCO2)N1CCN(c2ncnc3c2oc2ccccc23)CC1` was tested. Which growth did it give?
**A.** 39.7% (inactive)

**Q.** For `C=C1CC[C@@H]2[C@](C)(COC(C)=O)[C@H](OC(C)=O)CC[C@@]2(C)[C@@H]1C/C=C1/C(=O)OC[C@H]1OC(C)=O`, which growth is on record?
**A.** 8.54% (active)

**Q.** Which growth does the source give for `C=CC(=O)Nc1cc(Nc2nccc(-c3cn(C)c4ccccc34)n2)c(OC)cc1N(C)CCN(C)C` here?
**A.** -90.7% (active)

**Q.** With `C/C=C/C=N/NC(=S)Nc1ccccc1` as the compound, how does the growth read?
**A.** 89.5% (inactive)

**Q.** With `CN1CC[C@H](c2c(O)cc(O)c3c(=O)cc(-c4ccccc4Cl)oc23)[C@H](O)C1` as the compound, how does the growth read?
**A.** -28% (active)

**Q.** With `CCc1nc(C(N)=O)c(Nc2ccc(N3CCC(N4CCN(C)CC4)CC3)c(OC)c2)nc1NC1CCOCC1` as the compound, how does the growth read?
**A.** -78.3% (active)

**Q.** `C=CC(=O)N1CCC[C@H](n2c(=O)n(-c3ccc(Oc4ccccc4)cc3)c3c(N)ncnc32)C1` was tested. Which growth did it give?
**A.** 104% (inactive)

**Q.** `COCCN1CCN(Cc2ccc(-c3n[nH]c4c3C(=O)c3c(NC(=O)NN5CCOCC5)cccc3-4)cc2)CC1` was tested. Which growth did it give?
**A.** -86.2% (active)

**Q.** How did the growth turn out when `CC(C)(C)c1ccc(Cn2cc(CSc3nc4ccccc4s3)nn2)cc1` was run?
**A.** 101% (inactive)

**Q.** How did the growth turn out when `COc1ccc(-c2ccc3c(N4CCOC[C@@H]4C)nc(N4CCOC[C@@H]4C)nc3n2)cc1CO` was run?
**A.** -39.2% (active)

**Q.** For `COc1cc(N2CCC(N3CCN(C)CC3)CC2)ccc1Nc1ncnc(Nc2ccccc2S(=O)(=O)C(C)C)n1`, which growth is on record?
**A.** 100% (inactive)

**Q.** Which growth does the source give for `COc1cccc(NC(=O)Nc2ccc(Nc3ncnc4sc5c(c34)CCN(C(=O)CCl)C5)cc2)c1` here?
**A.** 106% (inactive)

**Q.** How did the growth turn out when `O=C(Nc1cnn2ccc(N3CCC[C@@H]3c3cc(F)ccc3F)nc12)N1CC[C@H](O)C1` was run?
**A.** 77.4% (inactive)

**Q.** `CC(=O)NCC(=O)N1[C@@H]2CC[C@H]1c1ccc(Nc3ncc(C(F)(F)F)c(NC4CCC4)n3)cc12` was tested. Which growth did it give?
**A.** 11.2% [2.5 µM] (inactive)

**Q.** Which growth does the source give for `CO[C@@H](C)Cn1c(=O)n(C)c2cnc3ccc(-c4cncc(C(C)(C)O)c4)cc3c21` here?
**A.** -39.5% (active)

**Q.** How did the growth turn out when `C[C@@H](Oc1cc(C(=O)Nc2ccc(C(=O)N3CCN(C)CC3)cc2)nnc1N)c1c(Cl)ccc(F)c1Cl` was run?
**A.** 64.9% (inactive)

**Q.** `COc1ccc(-c2cnc(-c3ccc(Cl)cc3)[nH]2)cc1OC` was tested. Which growth did it give?
**A.** 95.6% (inactive)

**Q.** `CC(C)(C)c1nc(-c2cccc(NS(=O)(=O)c3c(F)cccc3F)c2F)c(-c2ccnc(N)n2)s1` was tested. Which growth did it give?
**A.** 114% (inactive)

**Q.** `CCN(CC)c1cc2oc3cc(N)cc(=N)c-3nc2cc1C` was tested. Which growth did it give?
**A.** 1.94% (active)

**Q.** `COC(=O)Nc1nc2ccc(C(=O)c3ccc(N(C)C4COC4)cc3)cc2[nH]1` was tested. Which growth did it give?
**A.** -7% (active)

**Q.** `CNC(=O)c1cc(COc2nnc(Nc3ccc(Cl)cc3)c3ccoc23)ccn1` was tested. Which growth did it give?
**A.** -65.6% (active)

**Q.** With `CCN(CCCOc1ccc2c(Nc3cc(CC(=O)Nc4cccc(F)c4)[nH]n3)ncnc2c1)CCOP(=O)(O)O` as the compound, how does the growth read?
**A.** 48.8% (inactive)

**Q.** `COc1cc2nccc(Oc3ccc(NC(=O)Nc4cc(C)on4)c(Cl)c3)c2cc1OC` was tested. Which growth did it give?
**A.** -50.3% (active)

**Q.** How did the growth turn out when `CNC(=O)c1cc(Oc2cccc3nc(Nc4ccc(Cl)c(F)c4)ccc23)ccn1` was run?
**A.** 41.1% (inactive)

**Q.** With `Cc1nc(NC(=O)N2CCC[C@H]2C(N)=O)sc1-c1ccnc(C(C)(C)C(F)(F)F)c1` as the compound, how does the growth read?
**A.** 28.1% (inactive)

**Q.** How did the growth turn out when `COc1ccc(Nc2ncccc2NC(=O)c2cn(Cc3cccc(Oc4ccccc4)c3)nn2)cc1` was run?
**A.** 95.1% (inactive)

**Q.** Which growth does the source give for `CS(=O)(=O)CCNCc1ccc(-c2ccc3ncnc(Nc4ccc(OCc5cccc(F)c5)c(Cl)c4)c3c2)o1` here?
**A.** -91% (active)

Test system: UACC-257 melanoma
Experiment: as above
Details: 10 µM unless noted

**Q.** `CN1CCC(COc2cnc(-c3cccc(Cn4nc(-c5cccc(C#N)c5)ccc4=O)c3)nc2)CC1` was tested. Which growth did it give?
**A.** -27.5% (active)

**Q.** `COc1cc(OC)c(/C=C/S(=O)(=O)Cc2ccc(OC)c(NCC(=O)O)c2)c(OC)c1` was tested. Which growth did it give?
**A.** 48.7% (inactive)

**Q.** With `O=C(NOC[C@H](O)CO)c1ccc(F)c(F)c1Nc1ccc(I)cc1F` as the compound, how does the growth read?
**A.** -26.8% (active)

**Q.** How did the growth turn out when `C=CCN1C(=O)c2cccc3c(-c4ccc5c(c4)ncn5C4CCCCC4)ccc(c23)C1=O` was run?
**A.** 44.6% (inactive)

**Q.** With `Cc1cc(O)cc(-c2c(-c3ccnc(-c4cccnc4)c3)cnn2C)c1` as the compound, how does the growth read?
**A.** 83.1% (inactive)

**Q.** Which growth does the source give for `O=[N+]([O-])c1cc(Br)cc2c1[nH]c1ccc(Br)cc12` here?
**A.** 88.7% (inactive)

**Q.** How did the growth turn out when `COc1cc2ncnc(Oc3cccc(NC(=O)Nc4cc(C(C)(C)C(F)(F)F)on4)c3)c2cc1OC` was run?
**A.** -10.4% (active)

**Q.** How did the growth turn out when `CCNC(=O)Nc1nc2ccc(Oc3ccnc(C(=O)NC)c3)cc2s1` was run?
**A.** 87.1% (inactive)

**Q.** For `COc1cccc2cc(-c3nc(C4CCC(C(=O)O)CC4)n4ncnc(N)c34)[nH]c12` (stereo unspecified), which growth is on record?
**A.** -22.8% (active)

**Q.** With `CN1CCN(c2nc(C3=C(c4c[nH]c5ccccc45)C(=O)NC3=O)c3ccccc3n2)CC1` as the compound, how does the growth read?
**A.** -20% (active)

**Q.** With `Cc1cc2c(F)c(Oc3ncnn4cc(OC[C@@H](C)OC(=O)[C@H](C)N)c(C)c34)ccc2[nH]1` as the compound, how does the growth read?
**A.** -15.9% (active)

**Q.** How did the growth turn out when `S=C(NCc1ccc2c(c1)OCO2)N1CCN(c2ncnc3c2oc2ccccc23)CC1` was run?
**A.** 9.31% (active)

**Q.** With `C=C1CC[C@@H]2[C@](C)(COC(C)=O)[C@H](OC(C)=O)CC[C@@]2(C)[C@@H]1C/C=C1/C(=O)OC[C@H]1OC(C)=O` as the compound, how does the growth read?
**A.** 66.5% (inactive)

**Q.** For `C=CC(=O)Nc1cc(Nc2nccc(-c3cn(C)c4ccccc34)n2)c(OC)cc1N(C)CCN(C)C`, which growth is on record?
**A.** -79.1% (active)

**Q.** With `C/C=C/C=N/NC(=S)Nc1ccccc1` as the compound, how does the growth read?
**A.** 81.1% (inactive)

**Q.** For `CN1CC[C@H](c2c(O)cc(O)c3c(=O)cc(-c4ccccc4Cl)oc23)[C@H](O)C1`, which growth is on record?
**A.** -23.8% (active)

**Q.** With `CCc1nc(C(N)=O)c(Nc2ccc(N3CCC(N4CCN(C)CC4)CC3)c(OC)c2)nc1NC1CCOCC1` as the compound, how does the growth read?
**A.** 40.5% (inactive)

**Q.** `C=CC(=O)N1CCC[C@H](n2c(=O)n(-c3ccc(Oc4ccccc4)cc3)c3c(N)ncnc32)C1` was tested. Which growth did it give?
**A.** 62.9% (inactive)

**Q.** With `COCCN1CCN(Cc2ccc(-c3n[nH]c4c3C(=O)c3c(NC(=O)NN5CCOCC5)cccc3-4)cc2)CC1` as the compound, how does the growth read?
**A.** -19.1% (active)

**Q.** For `CC(C)(C)c1ccc(Cn2cc(CSc3nc4ccccc4s3)nn2)cc1`, which growth is on record?
**A.** 97.3% (inactive)

**Q.** With `COc1ccc(-c2ccc3c(N4CCOC[C@@H]4C)nc(N4CCOC[C@@H]4C)nc3n2)cc1CO` as the compound, how does the growth read?
**A.** -24.8% (active)

**Q.** `COc1cc(N2CCC(N3CCN(C)CC3)CC2)ccc1Nc1ncnc(Nc2ccccc2S(=O)(=O)C(C)C)n1` was tested. Which growth did it give?
**A.** 108% (inactive)

**Q.** With `COc1cccc(NC(=O)Nc2ccc(Nc3ncnc4sc5c(c34)CCN(C(=O)CCl)C5)cc2)c1` as the compound, how does the growth read?
**A.** 93.4% (inactive)

**Q.** For `O=C(Nc1cnn2ccc(N3CCC[C@@H]3c3cc(F)ccc3F)nc12)N1CC[C@H](O)C1`, which growth is on record?
**A.** 70.8% (inactive)

**Q.** `CC(=O)NCC(=O)N1[C@@H]2CC[C@H]1c1ccc(Nc3ncc(C(F)(F)F)c(NC4CCC4)n3)cc12` was tested. Which growth did it give?
**A.** 59.8% [2.5 µM] (inactive)

**Q.** Which growth does the source give for `CO[C@@H](C)Cn1c(=O)n(C)c2cnc3ccc(-c4cncc(C(C)(C)O)c4)cc3c21` here?
**A.** -16.6% (active)

**Q.** `C[C@@H](Oc1cc(C(=O)Nc2ccc(C(=O)N3CCN(C)CC3)cc2)nnc1N)c1c(Cl)ccc(F)c1Cl` was tested. Which growth did it give?
**A.** 60.9% (inactive)

**Q.** Which growth does the source give for `COc1ccc(-c2cnc(-c3ccc(Cl)cc3)[nH]2)cc1OC` here?
**A.** 119% (inactive)

**Q.** How did the growth turn out when `CC(C)(C)c1nc(-c2cccc(NS(=O)(=O)c3c(F)cccc3F)c2F)c(-c2ccnc(N)n2)s1` was run?
**A.** 25.2% (inactive)

**Q.** `CCN(CC)c1cc2oc3cc(N)cc(=N)c-3nc2cc1C` was tested. Which growth did it give?
**A.** 32.9% (inactive)

**Q.** Which growth does the source give for `COC(=O)Nc1nc2ccc(C(=O)c3ccc(N(C)C4COC4)cc3)cc2[nH]1` here?
**A.** 44.4% (inactive)

**Q.** With `CNC(=O)c1cc(COc2nnc(Nc3ccc(Cl)cc3)c3ccoc23)ccn1` as the compound, how does the growth read?
**A.** 33.3% (inactive)

**Q.** With `CCN(CCCOc1ccc2c(Nc3cc(CC(=O)Nc4cccc(F)c4)[nH]n3)ncnc2c1)CCOP(=O)(O)O` as the compound, how does the growth read?
**A.** 49.9% (inactive)

**Q.** How did the growth turn out when `COc1cc2nccc(Oc3ccc(NC(=O)Nc4cc(C)on4)c(Cl)c3)c2cc1OC` was run?
**A.** 19.6% (inactive)

**Q.** `CNC(=O)c1cc(Oc2cccc3nc(Nc4ccc(Cl)c(F)c4)ccc23)ccn1` was tested. Which growth did it give?
**A.** 74.5% (inactive)

**Q.** Which growth does the source give for `Cc1nc(NC(=O)N2CCC[C@H]2C(N)=O)sc1-c1ccnc(C(C)(C)C(F)(F)F)c1` here?
**A.** 40% (inactive)

**Q.** How did the growth turn out when `COc1ccc(Nc2ncccc2NC(=O)c2cn(Cc3cccc(Oc4ccccc4)c3)nn2)cc1` was run?
**A.** 93% (inactive)

**Q.** `CS(=O)(=O)CCNCc1ccc(-c2ccc3ncnc(Nc4ccc(OCc5cccc(F)c5)c(Cl)c4)c3c2)o1` was tested. Which growth did it give?
**A.** -94.1% (active)
